Here are results for 103 compounds from PubChem BioAssay AID504834 (National Center for Advancing Translational Sciences (NCATS), 2011).

Screen size: about 320,000 compounds; about 22,000 (6.9%) were called active. A call without a number means that no potency is given here. Another 27% or so got no clear call; they are omitted. The call rests on the fitted dose curve; in most records, active means well fitted inhibition curve with a large enough effect; inconclusive means small, poorly fitted or top-dose-only effect, or another doubt; inactive means no such curve, though single readings can be large or run the other way. This excerpt belongs to a sample that is enriched for actives.
Potency means the concentration at half of the fitted maximal effect.

This experiment is described as follows: Primary qHTS for delayed death inhibitors of the malarial parasite plastid, 96 hour incubation. Particulars: P. falciparum luciferase reporter growth; series mostly up to 28.7 µM. The gist of the method:
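Erythrocytes infected with luciferase-expressing P. falciparum were dispensed at 2% hematocrit and 0.05% parasitemia (final), then incubated with compounds 96 hours at 37 C in 5% CO2. Luminescence after detection reagent addition reported growth.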
Background: qHTS replaces the single test concentration by a dilution series.
`Cc1cccc(NC(=O)c2ccc3c(=O)n(CC4CCCO4)c(=S)[nH]c3c2)c1` (stereo not drawn): the Potency result is “inactive”. With `O=C(c1ccco1)N1CCN(Cc2cccc(C(F)(F)F)c2)CC1`, the Potency result was “inactive”. Same read-out and setting: to `COc1ccc(N2CCN(C(=O)CSc3nc4cc(OC)c(OC)cc4cc3C#N)CC2)cc1` belongs “inactive”. On the same count and under the same terms, the value for `COCc1ccc(C(=O)NC2CC(C)(C)Cc3c2cnn3-c2ccc(C)cc2)o1` (stereo not drawn) was “inactive”; that for `CC(Cc1ccccc1)NCCC(c1ccccc1)c1ccccc1` (stereo not drawn) was 14.7 µM (active). On the same count and under the same terms, the value for `CCOC(=O)CCNC(=O)N1CCCC(C(=O)c2ccccc2SC)C1` (stereo not drawn) was “inactive”. Regarding `CC(Sc1nnc(CNC(=O)c2ccccc2F)n1C)C(=O)Nc1nccs1` (stereo not drawn), the Potency entry is “inactive”. With `CS(=O)(=O)NCc1ccc(C(=O)NCc2ccccc2)cc1`, the Potency result is “inactive”. Same read-out and setting: the value for `O=C(CCN1CCCO1)N1CCCC(N2CCN(c3cccc(C(F)(F)F)c3)CC2)C1` (stereo not drawn) was “inactive”.

Turning to `COCCn1c(SCC(=O)Nc2ccc3c(c2)CCC3)nc2ccccc2c1=O`, the Potency result is “inactive”. The same measure, in the same setting: to `CNC(=O)c1sc(NCc2ccccc2OC)nc1C` belongs “inactive”. On the same count and under the same terms, to `COc1ccc(OC)c(S(=O)(=O)N(C)CC(=O)N2CCN(c3ccccc3)CC2)c1` belongs “inactive”; to `CCC(CC)NC(=O)/C=C/c1cccc([N+](=O)[O-])c1`, “inactive”. With `O=C(CNc1ccccc1N1CCCC1=O)Nc1cc(Cl)ccc1-n1cncn1`, the Potency result is “inactive”. `Cc1ccc(Oc2nc(-c3ccccn3)nc3ccccc23)cc1`: the Potency is 5.86 µM (active). Turning to `CCOC(=O)C1=C(CSc2nccn2C)NC(=O)NC1c1ccc(OC)cc1` (stereo not drawn), the Potency was 13.1 µM (active). For the compound `NC(=O)NC(=O)C(OC(=O)CCNS(=O)(=O)c1ccccc1)c1ccccc1` (stereo not drawn), the Potency result was “inactive”. Consider `C=CCN1C(=O)C(O)(CC(=O)c2ccc(Cl)cc2)c2ccccc21` (stereo not drawn), for which the Potency is 14.7 µM (active). Still for that read-out and setting: to `c1cnc(N2CCN(c3ccc4ccccc4n3)CC2)nc1` belongs “inactive”. As to `COc1ccc(C(=O)Nc2ccccc2C(=O)N/N=C/c2ccccc2OC)cc1`, the Potency result is “inactive”. Same read-out and setting: to `COc1ccc(-n2cnnc2SCC(=O)Nc2cccc(S(N)(=O)=O)c2)cc1` belongs “inactive”; to `Cc1ccn2c(=O)c(NC(=O)c3cccc4ccccc34)c(C)nc2c1`, “inactive”; to `O=C(C1CCN(S(=O)(=O)c2ccc(Br)s2)CC1)N1CCN(C2CCCCC2)CC1`, 4.65 µM (active). On the same count and under the same terms, the value for `Nc1cccc(S(=O)(=O)Nc2ccc(SC(F)F)cc2)c1` was “inactive”; that for `COC(=O)c1ccc(C)c(NC(=O)C2CC(=O)N(C3CCCC(C)C3C)C2)c1` (stereo not drawn) was “inactive”; that for `C=CCn1cc(Cl)cc(C(=O)Nc2ccccc2)c1=O` was “inactive”. Still for that read-out and setting: the value for `CN(C)S(=O)(=O)c1ccc(N2CCCC2)c(C(=O)Nc2ccc(Br)cc2F)c1` was 8.28 µM (active); that for `COCCNC(=O)CCCn1c(=O)c2ccccc2n(Cc2cccc([N+](=O)[O-])c2)c1=O` was “inactive”; that for `Cc1c(C)c(C)c(S(=O)(=O)NCCc2ccccn2)c(C)c1C` was “inactive”. For the compound `COc1ccccc1NC(=O)CN(c1ccccc1OC)S(=O)(=O)c1ccccc1`, the Potency entry was “inactive”. Same read-out and setting: to `CN1C2CCC1CC(NC(=O)c1ccc([N+](=O)[O-])cc1)C2` (stereo not drawn) belongs “inactive”; to `Cc1cccc(NC(=O)CSCC(=O)Nc2nnc(C3CC3)s2)c1`, “inactive”; to `O=C(CNC(=O)c1ccccc1Br)NCCSc1ccc(Br)cc1`, “inactive”. With `Cc1ccc(N2CC(C(=O)NCCS(=O)(=O)N3CCN(c4ccccc4)CC3)CC2=O)cc1` (stereo not drawn), the Potency result is “inactive”. The same measure, in the same setting: to `CSCCC(NC(=O)c1ccco1)C(=O)Nc1cc(C)ccn1` (stereo not drawn) belongs “inactive”. Consider `COc1ccccc1OCC(=O)OCc1cc(-c2ccco2)on1`, for which the Potency result was “inactive”. Same read-out and setting: to `CCc1c(C)[nH]c(=S)c(C#N)c1C` belongs 3.29 µM (active); to `CCOC(=O)N1CCN(Cc2nc(Cc3cccc(C(F)(F)F)c3)no2)CC1`, 9.28 µM (active). Still for that read-out and setting: the value for `COc1ccc2[nH]c(C(=O)Nc3ccccc3Cl)cc2c1` was “inactive”.

As for `COc1ccc(C[C@H]2CN3C(=NC[C@H]3C)N2CCNC(=O)CCC2CCCCC2)cc1`, the Potency was 6.57 µM (active). As for `COc1ccccc1CNS(=O)(=O)c1cc2c3c(c1)CCC(=O)N3CCC2`, the Potency entry is “inactive”. The same measure, in the same setting: the value for `CCOCC(=O)Nc1cc(OC)c(Cl)cc1OC` was “inactive”; that for `O=[N+]([O-])c1ccc(NC(=S)N2CCN(c3ccccn3)CC2)cc1` was “inactive”. Regarding `Cn1nccc1NS(=O)(=O)c1ccc(F)cc1`, the Potency result was “inactive”. Same read-out and setting: the value for `CCN(CC)CCNC(=O)c1ccc(NC(=O)c2cc(-c3ccncc3)nc3ccccc23)cc1` was 8.28 µM (active). With `O=C(c1ccc2c(c1)OCCO2)C1CCN(S(=O)(=O)c2cccc(F)c2)CC1`, the Potency entry was “inactive”. Same read-out and setting: to `Cc1cc(NC(=O)CCS(=O)(=O)c2ccc(F)cc2)no1` belongs “inactive”; to `Cc1cccc(C(=O)NCCCN(C)CCCNC(=O)c2cccc(C)c2)c1`, “inactive”.

For the compound `COc1ccc(CNC(=O)CCN2C(=O)c3ccccc3C2=O)cc1`, the Potency result was “inactive”.

Regarding `COc1ccc2nc(/N=C(\N)NC(=O)Nc3ccccc3)nc(C)c2c1`, the Potency entry is “inactive”. Same read-out and setting: to `CC(=O)Nc1sc2c(c1C(c1cccc(F)c1)N1CCN(CCO)CC1)CCCC2` (stereo not drawn) belongs 7.38 µM (active); to `COc1ccccc1CCNC(=O)CN1C(=O)NC2(CCCC2)C1=O`, “inactive”. In the case of `CC(=O)Nc1c2c(nn1-c1ccc(C)cc1C)CS(=O)C2` (stereo not drawn), the Potency result is “inactive”. Same read-out and setting: to `CCN(CC(=O)Nc1ccc2c(c1)OCO2)S(=O)(=O)c1ccccc1` belongs “inactive”; to `COc1ccc([N+](=O)[O-])cc1N(CC(=O)Nc1ccccc1C(=O)N1CCOCC1)S(C)(=O)=O`, “inactive”.

As to `Cc1ccc(SCC(=O)Nc2ncc(C)s2)cc1`, the Potency entry was “inactive”. On the same count and under the same terms, to `O=C(NCC(=O)N1CCC2(CC1)NCCc1[nH]cnc12)c1ccc(Br)cc1` belongs “inactive”; to `COc1ccc(-c2[nH]ncc2CN(C)Cc2c(C)n[nH]c2C)c(OC)c1`, “inactive”; to `Cc1cccc(OCC(=O)NCC(=O)N/N=C/c2ccc(N(C)C)cc2)c1`, 7.38 µM (active).

Take `Cc1ccn2c(=O)nc(SCC(=O)NCc3ccc4c(c3)OCO4)nc2c1`: the Potency entry is “inactive”. The same measure, in the same setting: the value for `CCn1c(=O)c(C(=O)NCc2ccc3c(c2)OCO3)c(O)c2ccccc21` was “inactive”. Regarding `COc1ccc(NC(=O)N2CCC(Cc3ccccc3)CC2)cc1`, the Potency result was “inactive”. For the compound `Clc1cccc(-c2nc(NCC3CCCO3)c3ccccc3n2)c1` (stereo not drawn), the activity change, negative = inhibition is 37.3% [at 5.75 µM] (inactive).

Regarding `CCN(CC)S(=O)(=O)c1ccc2[nH]c(=O)cc(C(=O)N(C)C3CCS(=O)(=O)C3)c2c1` (stereo not drawn), the Potency result was “inactive”. As for `O=C(c1cc2cc(F)ccc2[nH]1)N1CCN(c2ccc(F)cc2)CC1`, the Potency entry was “inactive”. `Cc1ccc2nc(N(CCN(C)C)C(=O)C3=COCCO3)sc2c1`: the Potency result was “inactive”. As to `COc1ccc(-c2noc(C(C)NS(=O)(=O)c3ccc(NC(C)=O)cc3)n2)cc1` (stereo not drawn), the Potency entry is “inactive”. As to `CC(=O)Oc1cc2c(C(=O)NCCN3CCOCC3)c(C)oc2c2ccccc12`, the Potency result is “inactive”. Take `Clc1ccc2nc3c(c(-c4ccccc4)c2c1)CNCC3`: the Potency was 13.1 µM (active).

As to `Cc1nc(N2CCOCC2)c2c(C)c(C(=O)Nc3ccc(C(F)(F)F)cc3)sc2n1`, the Potency entry was “inactive”. As for `Cc1cc(NC(=O)CCC(=O)N(Cc2ccccc2)C(C(=O)NC2CCCC2)c2ccc(C)o2)no1` (stereo not drawn), the Potency result was “inactive”. The same measure, in the same setting: to `Cc1ccc(C(=O)N(CC(=O)NC2CCCC2)c2ccc(F)cc2)s1` belongs “inactive”. Same read-out and setting: to `CC1=NN(c2cccc(Cl)c2)C(=O)C12CC(C)=C(C)CS2` (stereo not drawn) belongs 3.7 µM (active); to `CCCCN1Cc2c(nc3cc(-c4ccccc4)[nH]n3c2=O)C1=O`, “inactive”.

For `Cc1cc(-c2nnc(SCC(=O)Nc3ccc(S(N)(=O)=O)cc3)n2N)n[nH]1`, the Potency result was “inactive”. Regarding `CCOC(=O)CNc1nc2ccccc2n2c(C)nnc12`, the Potency entry was “inactive”. The same measure, in the same setting: the value for `Cc1ccc(NC(=O)COC(=O)CNC(=O)c2ccc(Cl)cc2Cl)cc1S(=O)(=O)N1CCOCC1` was “inactive”; that for `CC(=O)Oc1ccc(-c2cccc(C(=O)N3CCCCC3)c2)cc1` was “inactive”; that for `O=C(CCCN1C(=O)CCC1=O)Nc1ccc(Cl)c(C(F)(F)F)c1` was 2.08 µM (active). The same measure, in the same setting: to `Nc1nonc1-n1nnc(C(=O)N/N=C/C2CCCCC2)c1-c1ccccc1` belongs “inactive”; to `Cc1nc(N2CCN(c3ccccn3)CC2)c2c(C)c(C(=O)Nc3ccc(F)cc3)sc2n1`, 4.15 µM (active).

For `Cc1ccc(NC(=O)COc2ccc(/C=N\NC(=O)c3cccnc3)cc2)cc1C`, the Potency result was “inactive”. Same read-out and setting: to `CCOC(=O)C1CCN(C(=O)C2CCN(S(=O)(=O)c3c(C)noc3C)CC2)CC1` belongs 4.15 µM (active); to `Cc1ccsc1C(=O)OCC(=O)Nc1cccc(F)c1`, “inactive”; to `COc1ccc(C(=O)N2CCCC(C(=O)c3ccccc3OC)C2)cc1OC` (stereo not drawn), “inactive”. On the same count and under the same terms, to `CC(C)Cc1nnc(NC(=O)CCC(=O)Nc2ccc3cn[nH]c3c2)s1` belongs “inactive”. As for `O=C(Nc1ccccc1[N+](=O)[O-])C1C(c2ccccc2)=C1c1ccccc1`, the Potency was 13.1 µM (active).

Take `CCOC(=O)C1=C(c2ccccc2)NC(=O)NC1c1cc(OCC)c(O)c([N+](=O)[O-])c1` (stereo not drawn): the Potency entry is “inactive”. For `CNC(=O)CN1C(=O)NC(c2ccccc2)(c2ccccc2)C1=O`, the Potency result was “inactive”. Regarding `O=C(NC(C(=O)NCCN1CCOCC1)C12CC3CC(CC(C3)C1)C2)C1CCCCC1` (stereo not drawn), the Potency entry is “inactive”. In the case of `O=[N+]([O-])c1cccc(S(=O)(=O)N2CCCCCC2)c1`, the Potency entry was “inactive”. For `N#Cc1cccc(NC(=O)C2CCCN(C(=O)c3ccc(Cl)cc3)C2)c1` (stereo not drawn), the Potency is 9.28 µM (active).

For `Cc1cccc(C(=O)NCCCN2CCCC2=O)c1`, the Potency entry is “inactive”.

In the case of `COc1ccc(CCNS(=O)(=O)c2ccc(F)cc2)cc1OC`, the Potency entry is “inactive”.

As for `CC(C)NC(=O)COCc1cc(-c2ccc3c(c2)OCO3)on1`, the Potency result is “inactive”. Still for that read-out and setting: to `COc1ccc(N(CC(=O)NCCSCc2cccc(Cl)c2)S(C)(=O)=O)cc1` belongs “inactive”. Same read-out and setting: to `CCc1ccc(NC(=O)Cn2ncn3c(cc4ccccc43)c2=O)cc1` belongs 1.47 µM (active); to `O=C(Nc1ccccc1-c1ccccc1)c1ccccc1[N+](=O)[O-]`, “inactive”; to `CCOC(=O)c1ccc(N2C(=O)CC(N(C)Cc3ccccc3)C2=O)cc1` (stereo not drawn), 1.47 µM (active). Take `CC(C)c1c(C(=O)N/N=C/c2ccc(-c3ccccc3)cc2)nnn1-c1nonc1N`: the Potency entry was “inactive”. Take `O=C1Nc2ccccc2/C1=C/c1ccnc2ccccc12`: the Potency result was “inactive”. As to `O=C(CN1CCN(c2ccccc2)CC1)Nc1ccc(F)cc1`, the Potency result is “inactive”. On to `COc1ccccc1-n1ccnc(SCC(=O)NC2CCCCC2)c1=O`, for which the Potency entry was “inactive”.
